# Most compounds without a hit are left out; they make up all but 1.3% or so of the library.
# Giardia FBPA inh: blocks Giardia fructose-bisphosphate aldolase activity; purified Giardia FBPA; actives 0.71% (n = 290,000); Potency, µM (top dose mostly 59.6 µM), for the others: at the top dose activity, negative = inhibition, hits mostly inhibitors; also: nearly all actives have a fitted effect of over 55% in size
# Target sequence (A8B2U2 whole entry, looked up): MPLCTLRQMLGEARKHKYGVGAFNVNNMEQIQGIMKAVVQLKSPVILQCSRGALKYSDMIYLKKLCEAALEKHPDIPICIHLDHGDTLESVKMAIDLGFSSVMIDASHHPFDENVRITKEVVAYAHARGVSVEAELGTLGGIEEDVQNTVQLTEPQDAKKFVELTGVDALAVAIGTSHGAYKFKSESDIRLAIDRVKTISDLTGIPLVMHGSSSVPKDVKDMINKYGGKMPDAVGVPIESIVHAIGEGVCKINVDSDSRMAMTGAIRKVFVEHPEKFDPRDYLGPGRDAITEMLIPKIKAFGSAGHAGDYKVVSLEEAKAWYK
#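 Giardia FBPA (40 nM reagent) was preincubated 10 min at RT with compound (up to 57.5 uM final), then substrate plus GAPDH/TPI/NAD/arsenate coupling system with diaphorase/resazurin was added; resorufin fluorescence (525/598 nm) was read after 20 min.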
# AmpC detergent: blocks E. coli AmpC beta-lactamase in detergent assay | actives 0.041% (n = 370,000) | AmpC hydrolysis of nitrocefin, absorbance 480 nm, 0.01% Triton | Potency, µM (highest dose often 114 µM), inactives show at the top dose activity change, negative = inhibition, actives largely listed as inhibitors | AID 485294 | P00811;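 also: 0% = no-compound wells and -100% = no-enzyme wells; nearly all actives have a fitted effect of over 25% in size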
# Target sequence (P00811 whole entry, looked up): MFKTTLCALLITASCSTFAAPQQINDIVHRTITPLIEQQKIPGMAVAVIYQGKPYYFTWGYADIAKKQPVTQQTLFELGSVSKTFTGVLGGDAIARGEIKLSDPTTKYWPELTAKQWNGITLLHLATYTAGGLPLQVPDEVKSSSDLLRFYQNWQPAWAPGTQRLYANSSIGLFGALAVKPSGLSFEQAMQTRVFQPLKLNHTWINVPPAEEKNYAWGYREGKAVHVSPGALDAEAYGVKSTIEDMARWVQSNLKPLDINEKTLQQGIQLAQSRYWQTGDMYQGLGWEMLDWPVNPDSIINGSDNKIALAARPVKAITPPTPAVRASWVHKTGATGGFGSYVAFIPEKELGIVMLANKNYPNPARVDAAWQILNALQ
#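 20 mM phosphate pH 7.0 + 0.01% (detergent screen) or 0.0001% Triton X-100; 5.3 nM AmpC reagent; cpd preinc 15 min RT; nitrocefin (800 uM stock) to start; A480 q20 s × 4 min; Activity was normalised to no-enzyme and no-compound control wells.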
# AmpC no deterg: inhibitors of E. coli AmpC beta-lactamase without detergent. Potency, µM (top dose mostly 57.1 µM), for inactives: at the top dose activity change, negative = inhibition, most hits filed as inhibitors. actives 0.52% (n = 330,000). AmpC nitrocefin hydrolysis, absorbance 480 nm, 0.0001% Triton;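 also: plate controls were no compound for no effect and no enzyme for full effect; nearly all actives have a fitted effect of over 20% in size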
#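 20 mM phosphate pH 7.0 + 0.01% (detergent screen) or 0.0001% Triton X-100; 5.3 nM AmpC reagent; cpd preinc 15 min RT; nitrocefin (800 uM stock) to start; A480 q20 s × 4 min; Activity was normalised to no-enzyme and no-compound control wells.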
# LmPK inhibitor: inhibitors of Leishmania mexicana pyruvate kinase | Q27686 | purified LmPK, Kinase-Glo ATP luminescence, 1 h | Potency, µM (highest dose often 57.5 µM), for the others: top-dose activity change, negative = inhibition, most hits filed as inhibitors | actives 0.37% (n = 290,000) | AID 1721
#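 Kinase-Glo luminescence read after 1 h RT reaction of 0.1 nM LmPK with 0.5 mM PEP and 0.1 mM ADP. Activity scaled between uninhibited and enzyme-free controls.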
# AMA1 RON2 block: inhibitors of Plasmodium falciparum AMA1-RON2 interaction. AlphaScreen AMA1-biotinylated RON2 peptide binding. Potency, µM (titrated, usually from 58.2 µM), without a hit: at the top dose activity change, negative = inhibition, actives largely listed as inhibitors. actives 0.2% (n = 360,000). AID 720542;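 also: 0% = vehicle wells and -100% = peptide control; nearly all actives have a fitted effect of over 45% in size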
#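 AMA1 (3D7) with his tag at 25 nM final met compounds first, then biotinylated RON2 peptide at 25 nM; detection used donor plus acceptor beads, 10 µg/mL apiece, read by AlphaScreen after 30 min at room temperature.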
# The depositor's hits bear a star; ? = inconclusive; . = not tested or not shown. Calls follow the shape of the dose curve; as a rule, active = well fitted curve in the direction sought with a large enough effect; inconclusive = small, poorly fitted or top-dose-only effect, or another doubt; inactive = no such curve, though single readings can be large; an effect the other way counts as inactive or inconclusive. Unless noted, % is scaled to controls: 0 for no effect and ±100 for the full control effect; potency is read from the fitted curve at half-maximal effect.
SMILES,Giardia FBPA inh,AmpC detergent,AmpC no deterg,LmPK inhibitor,AMA1 RON2 block
CC/C(=N\Nc1ccccc1[N+](=O)[O-])c1ccc(O)cc1,-12.4%,-2.1%,-43.6%,-2.9%,15.8µM*
CC(=O)NN1C(=O)/C(=C/c2ccc(Br)o2)SC1=S,?,-13.8%,-16.9%,21.0%,31.6µM*
Cn1nccc1C(=O)Nc1ccc2c(c1)OCCO2,-5.6%,9.1%,-13.6%,15.8µM*,11.1%
Brc1cccc(-c2nnc(CN3CCN(c4ccccn4)CC3)o2)c1,.,19.3%,.,.,.
CCOc1ccc(NC(=O)c2c(C)nn(-c3ccc(F)cc3)c2-n2cccc2)cc1,.,-3.2%,.,.,.
Cc1cc(NC(=O)c2ccccc2C)n(-c2cccc(F)c2)n1,3.8%,-0.3%,-24.4%,-2.2%,-4.3%
COC(=O)c1ccc(CNC(=O)C(C)N=C2NS(=O)(=O)c3ccccc32)cc1 (configuration not stated),.,?,-12.3%,.,0.1%
COc1cc(/C=N/NC(=O)c2ccc(-n3cccc3)cc2)ccc1O,-2.1%,-13.6%,14.1µM*,-2.6%,-5.5%
COc1ccccc1OCC(=O)Nc1ccncc1,1.4%,3.7%,-1.6%,0.1%,0.9%
O=C(Nc1sc2c(c1C(=O)NCC1CCCO1)CCC2)c1cc(=O)c2ccccc2o1 (configuration not stated),.,-1.5%,.,.,.
Cc1cc(C(=O)N/N=C/c2ccc(Cl)c([N+](=O)[O-])c2)c(C)n1-c1ccc(F)cc1,?,-8.7%,15.8µM*,0.5%,8.4%
CCOC(=O)C(C)NC(=O)c1c2c(nc3ccccc13)C(=O)N(C1CCCCC1)C2 (configuration not stated),.,19.5%,.,.,.
COc1ccc2c(c1OC)C(=O)N(c1cccc(C)c1)C2,1.2%,-9.7%,-29.8%,14.1µM*,-1.4%
CCOC(=O)CN=C1CC(C)(C)CC2=C1Sc1ncnc(N(C)C)c1N2,2.51µM*,-6.4%,-2.3%,-0.8%,49.5%
C=CCn1c(-c2c[nH]c3ccccc23)n[nH]c1=S,-5.1%,-11.8%,-19.0%,22.4µM*,2.8%
O=C(/C=C\c1ccco1)c1ccc(NC(=O)c2ccco2)cc1,-5.8%,1.9%,6.31µM*,-4.1%,-1.9%
O=C(COc1cc2oc(=O)cc(-c3ccccc3)c2cc1Cl)NCc1ccccn1,18.0%,-13.7%,108.9%,7.2%,1.0%
O=C(COC(=O)c1ccc(O)cc1)Nc1cccc(S(=O)(=O)N2CCCCC2)c1,-5.8%,1.7%,8.91µM*,4.1%,0.3%
COc1ccc(CCNCCN2CCOCC2)cc1,?,-3.0%,-17.0%,-0.4%,14.1µM*
CCOc1ccc(NC(=S)N(CCc2c(C)[nH]c3ccc(C)cc23)Cc2ccco2)cc1,-1.1%,?,?,0.3%,21.9%
O=C1C(NS(=O)(=O)c2ccc(Cl)cc2)=C(N2CCCCC2)C(=O)c2ccccc21,?,-3.6%,-26.5%,-14.1%,11.2µM*
COc1ccc(C2=NN(c3nc(-c4ccccc4)c(CC(=O)O)s3)C(c3ccco3)C2)cc1 (configuration not stated),-18.8%,-13.7%,14.1µM*,-3.3%,-3.7%
O=C(OCC(=O)c1c[nH]c2ccccc12)c1cc(Br)ccc1O,-3.2%,-2.1%,2.24µM*,-4.4%,6.5%
NC(=O)C1CCN(CC(=O)c2c[nH]c3ccc(F)cc23)CC1,1.2%,9.5%,0.141µM*,9.6%,-12.8%
COc1ccc(N/N=C(/C(C)=O)N2CCCc3ccccc32)cc1,-29.8%,-4.7%,-9.9%,8.8%,15.8µM*
SMILES,Giardia FBPA inh,AmpC detergent,AmpC no deterg,LmPK inhibitor,AMA1 RON2 block
CC1(C(=O)NCc2cccnc2)CCN1C(=O)c1cccc(F)c1 (configuration not stated),.,.,.,.,-4.1%
COc1ccc(NC(=O)N(C)C[C@H]2Oc3c(NC(=O)C4CC4)cccc3C(=O)N([C@H](C)CO)C[C@@H]2C)cc1,.,.,-12.3%,.,-3.1%
O=C(NCc1ccc(Cl)c(Cl)c1)c1cc(C2CCCCN2C(=O)c2ccccc2)on1 (configuration not stated),.,.,.,.,-19.4%
CCn1ncc(Br)c1C(=O)Nc1ccccc1C(F)(F)F,2.7%,1.5%,0.8%,0.1%,-0.6%
COc1ccc(C(CCN2CCN(c3ccccc3)CC2)c2c(OC)cc(OC)c3c(-c4ccccc4)cc(=O)oc23)cc1 (configuration not stated),1.8%,-5.6%,24.4%,5.5%,?
CCOC(=O)Cc1csc(NC(=O)CCc2ccc(S(=O)(=O)N3CCOCC3)cc2)n1,-0.6%,?,1.0%,-2.4%,0.6%
O=C(Nc1ccccc1)c1ccc2c(c1)OCCO2,-2.1%,-11.3%,-28.5%,14.1µM*,0.0%
NC(=O)[C@H]1CCCN1C(=O)[C@H](Cc1cnc[nH]1)NC(=O)[C@@H]1CCC(=O)N1,3.9%,.,.,.,.
COc1ccc2c(c1)c(=O)c(C(=O)c1ccc(F)cc1)cn2CC(=O)Nc1ccc(F)cc1,1.2%,?,-58.8%,-0.7%,0.5%
O=c1c2ccccc2[nH]c(=S)n1-c1cccnc1,-24.7%,-5.6%,4.5%,4.6%,5.3%
CC/C(=N\Nc1ccc([N+](=O)[O-])cc1[N+](=O)[O-])c1ccc(O)cc1,1.3%,-3.8%,-58.9%,-4.1%,-23.4%
COCCCNC(=O)c1ccc2c3c(onc13)-c1ccccc1C2=O,0.889µM*,5.2%,71.0%,-5.7%,?
C=CCNCCOCCOc1ccc(Cl)cc1C(C)(C)C,-27.8%,-0.3%,53.0%,-4.0%,?
Cc1[nH][nH]c(=O)c1C(c1c(C)[nH][nH]c1=O)c1cn(C)c2ccccc12,2.81µM*,-0.2%,0.7%,-2.8%,-8.7%
CCOc1ccc(CCN2C(=S)N([C@@H](CC(C)C)CN3CCC[C@@H]3CN3C(=S)NC[C@@H]3Cc3ccccc3)C[C@@H]2Cc2ccc(O)cc2)cc1,.,.,.,.,16.2%
Cc1ccc(NC(=O)c2cc(S(=O)(=O)N3CCCCC3)c[nH]2)cc1C,-4.0%,?,7.08µM*,-0.7%,-0.1%
NC(=O)c1ccsc1NC(=O)COC(=O)COc1ccccc1F,-0.5%,-2.7%,-23.7%,2.2%,15.1%
O=S(=O)(CCNCc1ccco1)NC1CCCCC1,.,.,.,.,-1.3%
O=C(COC(=O)C1CCC(N2C(=O)C3C4CCC(C4)C3C2=O)CC1)c1ccc(F)cc1 (configuration not stated),0.7%,-8.9%,27.8%,-9.3%,-7.0%
O=C(CSc1nnc(Nc2ccccc2F)s1)c1cc2ccccc2o1,-6.0%,-5.8%,35.5µM*,-2.9%,13.3%
CCN(CC)c1ccc(/C=C2\C(=O)N(c3nnc(C)c(=O)[nH]3)N=C2C)cc1,?,0.3%,139.3%,-18.1%,14.1µM*

# High-throughput results as filed in PubChem.
